Data: PubChem BioAssay AID743463 (Broad Institute, 2014)
The other results are listed elsewhere or left out. Results filed as inconclusive are left out. Activity calls are given as the source filed them.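 How the source made its calls: active means dose curves showing G6PC suppression whose half-maximal dose is at most twice the top valid dose; inconclusive means flat curves with moderate negative activity, or unreliable fits; inactive means the rest.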

Test: suppressors of forskolin-stimulated G6PC mRNA, dose response, PGC-1a acetylation activator project, cell-based, hepatocytes, RT-qPCR, cherry-picked samples (AID 743463);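 further: G6PC expression relative to GAPDH housekeeping gene as delta delta Ct; 0% = median of neutral control wells and 100% = median of positive control wells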
Conditions: primary mouse hepatocytes; series mostly up to 26 µM; G6PC suppression (normalized activity, % of positive control; higher = more suppression): at the top concentration

| Compound | G6PC suppression (normalized activity, % of positive control; higher = more suppression) |
| --- | --- |
| COc1ccc(-n2nnnc2CNC(=O)c2ccc3ccccc3c2)cc1 | 340% (inactive) |
| CCOC(=O)c1c(-c2ccc(C)cc2C)csc1NC(=O)CSc1nnnn1C | -2.87% (inactive) |
| CCC(C)(C)n1nnnc1C(c1ccccc1OC)N1CCSCC1 (stereo not given) | -37.1% (inactive) |
| O=S(=O)(NCc1ccccc1Br)c1ccccc1Br | 38.2% (inactive) |
| Cc1ccc(S(=O)(=O)Nc2ccc3c(c2)C(=O)N([C@@H](C)CO)C[C@@H](C)[C@H](CN(C)C(=O)Nc2cccc4ccccc24)OCCCC[C@H](C)O3)cc1 | 10.1% (inactive) |
| O=C(NCc1ccccc1)C(c1ccccc1)N(C(=O)c1csnn1)c1ccc(F)cc1 (stereo not given) | 51% [at 8 µM] (inactive) |
| CCOc1ccccc1CN1CCN(C2CCC2)CC1CCO (stereo not given) | 0.835% (inactive) |
| Cc1cc(C)c2c(-n3cccc3)c(C(=O)NNS(=O)(=O)c3ccc(F)cc3)sc2n1 | 18% (inactive) |
| CCOC(=O)c1c(NC(=O)CSc2cn(CC)c3ccccc23)sc2c1CCC2 | -7.69% (inactive) |
| Cc1cc(C(=O)NNS(=O)(=O)c2ccccc2C(F)(F)F)nn1C(C)(C)C | -16.2% (inactive) |
| CC(C)CCNc1nc(N2CCCC2)c2c(c1C#N)CCN(C)C2 | 120% (inactive) |
| Cc1ccc(OCC(=O)NCCCNC(=O)c2cccnc2)cc1C | 43.4% (inactive) |
| COc1ccc(Nc2nnc(C)c3ccccc23)cc1 | 34.4% (inactive) |
| O=C(NCCC1CCCCN1S(=O)(=O)c1cccs1)C(=O)Nc1ccc(F)cc1F (stereo not given) | -32.6% (inactive) |
| CCCCC(=O)Nc1ccc(C(=O)NCCCn2ccnc2)cc1 | 15.2% (inactive) |
